Pf growth 96h – inhibits malaria parasite growth, 96 h. AID 504834. P. falciparum luciferase reporter growth, 96 h. hit rate 6.9% among 320,000. Potency, µM (series often up to 28.7 µM), for inactives: at the top dose activity change, negative = inhibition, most hits filed as inhibitors; also: % is scaled to controls: 0 for no effect and ±100 for the full control effect
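Infected RBCs, 2% Hct / 0.05% parasitemia final; luciferase-reporter P. falciparum; cpd 96 h, 37 C, 5% CO2; luciferase detection reagent; luminescence.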
Sm TGR inh – S. mansoni TGR enzyme inhibition. Q962Y6. Potency, µM (titrated, usually from 114 µM), inactives show top-dose activity change, negative = inhibition, usual class: inhibitors. purified TGR, DTNB reduction, TNB absorbance 405 nm. hit rate 3% among 360,000; also: % is scaled to controls: 0 for no effect and ±100 for the full control effect; nearly all actives have a fitted effect of over 60% in size
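Kinetic colorimetric format: TGR-catalysed, NADPH-driven DTNB reduction monitored via TNB absorbance. Enzyme dispensed at 20 nM; compound exposure 15 min at room temperature before reaction start.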
Pf growth 48h – inhibits P. falciparum growth in the first generation, 48 h | P. falciparum luciferase growth in erythrocytes, 48 h | Potency, µM (highest dose often 28.7 µM), for the others: top-dose activity change, negative = inhibition, most hits filed as inhibitors | hit rate 5.9% among 310,000 | AID 504832; also: % is scaled to controls: 0 for no effect and ±100 for the full control effect
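Erythrocytes infected with P. falciparum carrying an integrated firefly luciferase reporter (2% hematocrit, 0.1% parasitemia final) were exposed to compounds in RPMI 1640 with 0.5% Albumax at 37 C, 5% CO2. Growth inhibition was scored as reduced luminescence.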
SARS PLP yeast – inhibitors of SARS-CoV papain-like protease in yeast | AID 485353 | Potency, µM (titrated, usually from 32.9 µM), inactives show top-dose activity, positive = growth rescue, hits mostly activators | hit rate 0.19% among 330,000 | S. cerevisiae expressing SARS-CoV PLpro, growth rescue; calls by dose curve; also: 0% is about no effect; nearly all actives have a fitted effect of over 55% in size
An asterisk follows results filed as active; u = inconclusive; x = no result given; [ ] = remark or other dose. Only some compounds are listed: those with a hit (about 12% of all), similar ones and a draw of the others. Unless noted, calls follow the shape of the dose curve; as a rule, active = well fitted curve in the direction sought with a large enough effect; inconclusive = small, poorly fitted or top-dose-only effect, or another doubt; inactive = no such curve, though single readings can be large; an effect the other way counts as inactive or inconclusive. Potency is read from the fitted curve at half-maximal effect.

SMILES	Pf growth 96h	Sm TGR inh	Pf growth 48h	SARS PLP yeast
CSCC[C@H](NC(=O)C1CCN(S(=O)(=O)c2ccc(C)cc2)CC1)C(=O)NCC1CCCO1 (stereo partly specified)	u	-19%	4%	-7%
COCCNC(=O)c1ccc2c(c1)N(Cc1cccc(Cl)c1)C(=O)c1ccccc1S2=O (stereo unspecified)	x	-3%	x	x
COc1cc2nc(CN3CCN(S(=O)(=O)c4ccccc4C(F)(F)F)CC3)[nH]c(=O)c2cc1OC	x	x	x	0%
C=CCOc1cccc(/C=N/NC(=O)C(OC)c2ccccc2)c1 (stereo unspecified)	13µM*	-3%	-16%	-3%
O=Cc1cccn1-c1ccccc1	-10%	0%	38%	3%
O=C(CC1C(=O)N(c2ccccc2)C(=O)N1Cc1ccc2c(c1)OCO2)Nc1ccccc1 (stereo unspecified)	x	-4%	x	x
Cc1ccc(-c2[nH]ncc2C(=O)c2ccc(Br)cc2)c(O)c1	u	-9%	u	-6%
COc1ccc(-c2[nH]c(-c3ccc(O)cc3)nc2-c2ccccc2)cc1	x	-9%	x	x
COc1ccc(S(=O)(=O)N2CCCCC2)cc1NC(=O)c1ccc([N+](=O)[O-])o1	6.6µM*	u	u	2%
CSc1ccc(CNC(=O)C2Cc3cc(S(=O)(=O)N4CCCCC4)ccc3N2C(C)=O)cc1 (stereo unspecified)	15µM*	-3%	-22%	x
Oc1c(N=Nc2ccccn2)ccc2ccccc12	8.3µM*	-4%	u	-32%
CC(=O)Nc1ccc(S(=O)(=O)NCCc2csc(-c3cccnc3)n2)cc1	8.3µM*	u	-9%	-2%
CCOc1ccc(OCC)c(-c2c(=O)n(OCc3ccc(C(C)(C)C)cc3)c3ccccc3[n+]2[O-])c1	12µM*	9%	u	1%
NC(=O)c1ccccc1NC(=O)/C=C/c1cccc(Cl)c1	211%	12%	199%	0%
CSc1ccccc1NC(=S)Nc1ccc(S(N)(=O)=O)cc1	30%	22µM*	-10%	2%
Cc1noc(C)c1COc1ccccc1C(=O)N(C)Cc1ccc(F)cc1	51%	-16%	-16%	3%
COCCNC(=S)N1CCc2cc(OC)c(OC)cc2C1COc1cc(C)cc(C)c1 (stereo unspecified)	u	2%	12µM*	13%
CCCN1CCN(CCNC(=O)Nc2ccc(OC)c(OC)c2)CC1	x	3%	x	x
COc1ccc(C2C(C#N)=C(N)Oc3n[nH]c(C)c32)cc1CSc1ccccn1 (stereo unspecified)	50%	-12%	-21%	0%
CN(C(=O)COC(=O)C12CC3CC(CC(C3)C1)C2)c1c(N)n(Cc2ccccc2)c(=O)[nH]c1=O	-20%	-9%	-15%	-5%
COc1cccc(-c2csc(NC3OC(=O)c4c3ccc(OC)c4OC)n2)c1 (stereo unspecified)	144%	40µM*	86%	-3%
COc1cc(C(=O)NC(=S)N(C)Cc2ccccc2)cc(OC)c1OC	u	0%	-15%	0%
COc1ccc(NC(=O)c2cc(-c3ccc(OC)c(OC)c3)nc3ccccc23)c(OC)c1	10µM*	5%	u	-14%
Cc1ccccc1-n1c(=O)cc(NCC2CCCO2)[nH]c1=O (stereo unspecified)	6.6µM*	0%	-6%	19%
Cc1ccc(NC2=C/C(=N/S(=O)(=O)c3cccs3)c3ccccc3C2=O)cc1	4%	-19%	u	-14%
SMILES	Pf growth 96h	Sm TGR inh	Pf growth 48h	SARS PLP yeast
Cc1ccc(S(=O)(=O)N2CCCc3cc(NC(=O)c4ccc(C(F)(F)F)cc4)ccc32)cc1	x	3%	x	x
CCOc1cc(C(=O)N(Cc2nc(-c3ccc(C)cc3)no2)C(C)C)cc(OCC)c1OCC	x	6%	x	x
O=C(c1ccc(OC2CCN(CCO)CC2)cc1)N1CCCC1	-23%	6%	-1%	-1%
CCCn1c(N)c(C(=O)CSc2nnc(Cc3cccs3)n2C2CC2)c(=O)n(C)c1=O	4.1µM*	-3%	4.7µM*	-3%
O=C(c1ccc(OC2CCN(Cc3ccccc3O)CC2)cc1)N1CCCCC1	-11%	-7%	u	u
CCOC(=O)c1cc(=O)n2nc(-c3ccccc3F)nc2s1	x	10µM*	15%	-13%
Cc1cccc(-n2c(CNC(=O)c3ccc(S(=O)(=O)N(C)C)cc3)nnc2SCC(=O)Nc2ccc(F)cc2)c1	u	-2%	12µM*	-10%
CC(=O)c1sc2c(c1C)c(=O)n(-c1ccc(Cl)cc1)c(=O)n2Cc1ccc(Cl)cc1	x	9%	x	x

High-throughput results: PubChem, National Center for Advancing Translational Sciences (NCATS)
